This note sets out measurements from ChEMBL document CHEMBL3988442, “University of Dundee, Small-Polar-MMV Screening Library” (2021).

Holding throughout (design): scale not given: direction of the effect not stated beside the values
Assay [1] addresses Protein translocase subunit SecA (Escherichia coli (strain K12)) (UniProt P10408). The assay can be described thus: Assay to Identify E. coli SecA ATPase Inhibitors. Format: functional. Particulars: 30 µM.
Assay [2] concerns the target T1, Ubiquitin-activating enzyme e1, putative (Leishmania donovani (strain BPK282A1)) (UniProt E9BSI1).
T1 sequence (whole entry): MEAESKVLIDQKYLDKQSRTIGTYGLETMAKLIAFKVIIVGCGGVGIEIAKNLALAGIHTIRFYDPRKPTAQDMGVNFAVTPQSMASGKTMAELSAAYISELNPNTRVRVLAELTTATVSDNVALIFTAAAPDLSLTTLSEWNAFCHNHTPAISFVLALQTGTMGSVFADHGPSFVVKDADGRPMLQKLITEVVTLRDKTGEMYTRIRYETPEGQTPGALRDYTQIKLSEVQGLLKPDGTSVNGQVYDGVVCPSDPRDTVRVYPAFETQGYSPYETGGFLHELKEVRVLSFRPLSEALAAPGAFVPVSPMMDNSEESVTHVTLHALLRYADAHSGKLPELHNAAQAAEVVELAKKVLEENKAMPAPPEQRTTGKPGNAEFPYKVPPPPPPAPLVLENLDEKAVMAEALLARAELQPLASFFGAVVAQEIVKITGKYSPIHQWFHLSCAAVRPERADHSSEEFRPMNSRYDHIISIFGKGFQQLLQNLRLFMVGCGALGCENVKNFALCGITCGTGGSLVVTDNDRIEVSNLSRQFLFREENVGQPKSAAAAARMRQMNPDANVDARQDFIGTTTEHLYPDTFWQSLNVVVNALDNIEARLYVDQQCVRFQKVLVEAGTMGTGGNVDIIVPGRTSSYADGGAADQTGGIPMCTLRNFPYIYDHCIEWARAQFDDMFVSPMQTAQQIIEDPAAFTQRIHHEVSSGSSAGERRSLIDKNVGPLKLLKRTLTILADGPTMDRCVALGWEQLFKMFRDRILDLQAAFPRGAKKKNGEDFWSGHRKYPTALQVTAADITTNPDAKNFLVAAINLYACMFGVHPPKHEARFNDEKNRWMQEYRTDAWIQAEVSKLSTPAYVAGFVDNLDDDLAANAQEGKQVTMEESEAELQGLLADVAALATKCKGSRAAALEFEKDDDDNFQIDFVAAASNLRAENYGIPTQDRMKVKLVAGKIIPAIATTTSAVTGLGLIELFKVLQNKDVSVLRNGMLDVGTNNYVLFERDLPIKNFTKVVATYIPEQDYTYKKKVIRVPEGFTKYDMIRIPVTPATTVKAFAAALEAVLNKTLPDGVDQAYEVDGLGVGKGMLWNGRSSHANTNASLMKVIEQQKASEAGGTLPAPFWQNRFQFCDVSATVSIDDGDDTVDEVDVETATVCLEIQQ
Description: Leishmania donovani Ubiquitin Activating Enzyme (LdE1). The note with it: 30 µM. The format is functional.

The target in assay [3] is AMP-activated protein kinase, AMPK (Homo sapiens) (UniProt P54646+O43741+P54619+Q9UGJ0+Q9Y478+Q13131+Q9UGI9). The assay can be described thus: AMP-dependent Kinase enzyme assay. An in vitro enzyme assay that detects ADP turnover that is directly proportional to AMPK activity. This uses naive AMPK that is activated during the assay with MK-8722. The format is functional. Particulars: 30 µM.

Assay [4] deals with Sialic acid-binding Ig-like lectin 9 (Homo sapiens) (UniProt Q9Y336). Description: Hs-Siglec9 ALPHAscreen SOP 20170721. Particulars: 10 µM.
Sequence of Sialic acid-binding Ig-like lectin 9 (Homo sapiens) (Q9Y336 whole entry): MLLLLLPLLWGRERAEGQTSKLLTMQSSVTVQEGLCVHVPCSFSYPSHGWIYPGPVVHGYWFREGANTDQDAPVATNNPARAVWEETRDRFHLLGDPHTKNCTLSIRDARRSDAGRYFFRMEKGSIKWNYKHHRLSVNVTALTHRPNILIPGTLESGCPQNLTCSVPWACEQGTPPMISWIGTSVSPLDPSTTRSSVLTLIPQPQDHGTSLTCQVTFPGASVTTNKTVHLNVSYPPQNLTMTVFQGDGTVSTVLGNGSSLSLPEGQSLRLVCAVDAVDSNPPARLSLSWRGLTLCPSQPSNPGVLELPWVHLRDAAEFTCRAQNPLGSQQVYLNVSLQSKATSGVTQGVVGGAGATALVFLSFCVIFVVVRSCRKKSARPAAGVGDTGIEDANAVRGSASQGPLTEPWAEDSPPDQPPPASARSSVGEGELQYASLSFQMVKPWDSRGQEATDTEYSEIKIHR
Another assay has as its system Trypanosoma cruzi. Description: Trypanosoma cruzi phosphomannomutase and mannose-1-phosphate guanylyltransferase assay. The format is functional. Particulars: 10 µM.
Assay [5] concerns the target T2, Arginase-2, mitochondrial (Homo sapiens) (UniProt P78540).
T2 sequence (whole entry): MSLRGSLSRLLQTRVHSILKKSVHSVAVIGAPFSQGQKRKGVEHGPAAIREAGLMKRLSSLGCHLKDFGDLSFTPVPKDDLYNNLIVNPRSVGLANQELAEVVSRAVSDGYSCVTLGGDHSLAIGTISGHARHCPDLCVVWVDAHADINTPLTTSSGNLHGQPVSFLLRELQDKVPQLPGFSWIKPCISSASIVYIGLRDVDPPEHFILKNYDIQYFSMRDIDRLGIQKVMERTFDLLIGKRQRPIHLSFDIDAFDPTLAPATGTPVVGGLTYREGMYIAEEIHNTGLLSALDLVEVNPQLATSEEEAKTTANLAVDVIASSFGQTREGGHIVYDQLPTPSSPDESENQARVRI
The assay can be described thus: in vitro enzyme assay to detect the production of urea directly proportional to the activity of Arginase II. Note: in the data most compounds retested in dose-response had high values. Format: functional. The note with it: 33.3 µM.

The target in assay [6] is T3, Proteasome subunit beta (Trypanosoma cruzi) (UniProt O96673).
T3 sequence (whole entry): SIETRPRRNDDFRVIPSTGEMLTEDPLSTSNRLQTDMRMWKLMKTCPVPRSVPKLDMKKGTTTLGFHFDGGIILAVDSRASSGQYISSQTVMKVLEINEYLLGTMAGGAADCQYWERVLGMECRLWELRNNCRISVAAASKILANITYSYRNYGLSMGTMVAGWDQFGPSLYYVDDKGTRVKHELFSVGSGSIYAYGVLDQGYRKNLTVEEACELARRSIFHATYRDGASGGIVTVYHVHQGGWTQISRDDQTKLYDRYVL
Description: Trypanosoma cruzi proteasome chymotrypsin-like activity (TcProtChymo) assay. Note: in the data most compounds retested in dose-response had high values. Particulars: 9.37 µM. Format: functional.

For the next assay, the species on record is Homo sapiens. The assay can be described thus: To identify inhibition of the IFN signalling (Jak-Stat) pathway via expression of an eGFP reporter gene under the control of an IFN-stimulated response element (ISRE) containing MxA promoter. Format: functional. The note with it: 30 µM. For orientation: Reporter assays use an easily measured gene product as a stand-in for the process of interest.

The target in assay [7] is T4, Tyrosyl-tRNA synthetase, putative (Trypanosoma cruzi (strain CL Brener)) (UniProt Q4DSP6).
T4 sequence (whole entry): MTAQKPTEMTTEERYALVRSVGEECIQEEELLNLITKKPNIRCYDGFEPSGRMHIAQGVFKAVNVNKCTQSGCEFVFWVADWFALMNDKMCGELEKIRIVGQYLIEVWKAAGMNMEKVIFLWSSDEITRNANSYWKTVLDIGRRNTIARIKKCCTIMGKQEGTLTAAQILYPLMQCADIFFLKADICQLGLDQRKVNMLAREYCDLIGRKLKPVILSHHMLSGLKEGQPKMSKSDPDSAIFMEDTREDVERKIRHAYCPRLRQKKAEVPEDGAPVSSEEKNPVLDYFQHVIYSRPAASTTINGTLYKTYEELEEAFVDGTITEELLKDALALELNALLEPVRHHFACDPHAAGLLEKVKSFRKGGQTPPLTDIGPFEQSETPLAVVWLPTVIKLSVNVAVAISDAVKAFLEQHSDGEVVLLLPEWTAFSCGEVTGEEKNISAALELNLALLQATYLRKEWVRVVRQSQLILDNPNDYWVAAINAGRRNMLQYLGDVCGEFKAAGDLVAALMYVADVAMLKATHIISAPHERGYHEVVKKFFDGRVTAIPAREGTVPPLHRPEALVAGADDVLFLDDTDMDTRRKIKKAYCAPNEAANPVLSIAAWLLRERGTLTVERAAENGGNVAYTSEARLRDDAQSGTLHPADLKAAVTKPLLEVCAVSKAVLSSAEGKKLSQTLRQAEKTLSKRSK
The assay can be described thus: Trypanosoma cruzi tyrosyl tRNA synthetase (TcYRS) _High Tyrosine SOP. Note: in the data most compounds retested in dose-response had high values. The format is functional. Particulars: 30 µM.

Assay [8] addresses T4, Tyrosyl-tRNA synthetase, putative (Trypanosoma cruzi (strain CL Brener)). The assay can be described thus: Trypanosoma cruzi tyrosyl tRNA synthetase (TcYRS) SOP. Format: functional. The note with it: 30 µM.
The target in assay [9] is Chromo domain-containing protein 1 (Saccharomyces cerevisiae (strain ATCC 204508 / S288c) (Baker's yeast)) (UniProt P32657). The assay can be described thus: ScCHD-1 Enzyme Inhibition Assay. Note: in the data most compounds retested in dose-response had high values. The format is functional. The note with it: 30 µM.
Sequence of Chromo domain-containing protein 1 (Saccharomyces cerevisiae (strain ATCC 204508 / S288c) (Baker's yeast)) (P32657 whole entry, the tested form may be a part): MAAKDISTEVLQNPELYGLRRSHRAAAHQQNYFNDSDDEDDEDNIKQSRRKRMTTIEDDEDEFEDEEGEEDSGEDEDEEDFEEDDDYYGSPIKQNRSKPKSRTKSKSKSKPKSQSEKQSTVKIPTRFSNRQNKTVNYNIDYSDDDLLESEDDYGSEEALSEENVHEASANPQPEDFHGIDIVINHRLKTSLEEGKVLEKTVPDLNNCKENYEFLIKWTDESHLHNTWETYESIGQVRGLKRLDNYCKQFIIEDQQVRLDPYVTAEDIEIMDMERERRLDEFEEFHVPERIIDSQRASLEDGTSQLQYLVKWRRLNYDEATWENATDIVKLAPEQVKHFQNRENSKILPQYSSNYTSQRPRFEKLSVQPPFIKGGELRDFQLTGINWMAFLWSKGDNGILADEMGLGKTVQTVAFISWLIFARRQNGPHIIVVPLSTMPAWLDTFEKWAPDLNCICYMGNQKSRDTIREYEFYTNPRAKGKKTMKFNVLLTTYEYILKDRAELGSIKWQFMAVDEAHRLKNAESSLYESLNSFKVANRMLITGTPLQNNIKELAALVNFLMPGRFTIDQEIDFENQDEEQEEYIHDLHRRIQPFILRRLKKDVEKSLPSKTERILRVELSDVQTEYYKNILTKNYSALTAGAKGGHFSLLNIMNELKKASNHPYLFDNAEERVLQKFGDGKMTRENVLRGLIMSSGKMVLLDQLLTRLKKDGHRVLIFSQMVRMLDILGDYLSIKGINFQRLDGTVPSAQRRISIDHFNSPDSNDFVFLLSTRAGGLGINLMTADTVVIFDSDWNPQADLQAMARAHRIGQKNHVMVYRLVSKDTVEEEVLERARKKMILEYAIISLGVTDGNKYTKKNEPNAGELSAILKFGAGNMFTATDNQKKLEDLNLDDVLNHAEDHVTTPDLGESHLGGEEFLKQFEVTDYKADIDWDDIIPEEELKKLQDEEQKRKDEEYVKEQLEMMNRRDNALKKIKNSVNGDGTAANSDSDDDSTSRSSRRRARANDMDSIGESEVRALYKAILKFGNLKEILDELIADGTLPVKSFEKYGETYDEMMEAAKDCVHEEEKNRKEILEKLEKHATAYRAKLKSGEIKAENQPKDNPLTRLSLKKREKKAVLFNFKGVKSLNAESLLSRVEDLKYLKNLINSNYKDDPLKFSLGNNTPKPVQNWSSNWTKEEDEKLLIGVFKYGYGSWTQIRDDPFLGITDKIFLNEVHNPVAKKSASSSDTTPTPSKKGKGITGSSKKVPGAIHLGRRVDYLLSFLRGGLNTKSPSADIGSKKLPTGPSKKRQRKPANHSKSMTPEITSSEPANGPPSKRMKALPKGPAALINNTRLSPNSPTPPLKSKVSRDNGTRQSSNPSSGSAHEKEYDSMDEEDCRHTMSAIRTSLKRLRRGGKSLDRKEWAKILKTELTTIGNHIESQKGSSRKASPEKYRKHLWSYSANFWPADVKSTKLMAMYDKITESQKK

For some assays here: Results with a measured potency or affinity are listed apart.

Sequence of Protein translocase subunit SecA (Escherichia coli (strain K12)) (P10408 whole entry): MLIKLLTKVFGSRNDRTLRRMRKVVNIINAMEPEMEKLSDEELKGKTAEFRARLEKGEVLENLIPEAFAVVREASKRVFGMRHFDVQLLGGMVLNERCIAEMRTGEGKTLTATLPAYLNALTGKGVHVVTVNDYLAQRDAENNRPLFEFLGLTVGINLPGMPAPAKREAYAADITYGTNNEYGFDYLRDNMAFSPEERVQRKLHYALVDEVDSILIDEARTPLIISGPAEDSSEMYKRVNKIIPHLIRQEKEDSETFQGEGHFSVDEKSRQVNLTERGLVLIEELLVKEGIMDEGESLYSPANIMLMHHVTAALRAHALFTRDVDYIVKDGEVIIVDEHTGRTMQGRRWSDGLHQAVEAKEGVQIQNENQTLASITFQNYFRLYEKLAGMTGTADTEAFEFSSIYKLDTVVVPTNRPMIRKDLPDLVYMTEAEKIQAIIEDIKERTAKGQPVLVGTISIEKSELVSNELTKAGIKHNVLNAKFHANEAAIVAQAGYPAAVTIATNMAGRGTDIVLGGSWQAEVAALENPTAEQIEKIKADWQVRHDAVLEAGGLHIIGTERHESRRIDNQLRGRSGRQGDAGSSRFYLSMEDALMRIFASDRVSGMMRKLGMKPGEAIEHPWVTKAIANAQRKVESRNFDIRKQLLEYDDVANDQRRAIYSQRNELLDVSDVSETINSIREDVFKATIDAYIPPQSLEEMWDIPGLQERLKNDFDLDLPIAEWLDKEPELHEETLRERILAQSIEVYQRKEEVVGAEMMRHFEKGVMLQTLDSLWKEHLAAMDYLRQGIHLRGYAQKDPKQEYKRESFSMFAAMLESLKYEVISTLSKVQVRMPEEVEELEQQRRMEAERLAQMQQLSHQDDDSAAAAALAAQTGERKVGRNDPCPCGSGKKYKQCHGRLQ

As for `CC(C)(C)C(=O)NS(=O)(=O)c1ccc(C#N)cc1C(F)(F)F`, the Percent Effect in assay [1] is -3.4%; in assay [2], 8.11%; in assay [3] it was -4.85%; in assay [4], 3.66%; in the assay with Trypanosoma cruzi it was -0.849%; in assay [5], 2.81%. The Percent Effect is 1.8% in assay [6]; 7.18% in the assay listed under Homo sapiens; 1.48% in assay [7]; 11.1% in assay [8]; -3.67% in [9].

As for `CN(C)C(=O)c1cccc(NC(=O)N(CCO)Cc2ccsc2)c1`, the Percent Effect in assay [1] was -0.273%; in assay [2], 9.72%; in assay [3], -9.76%; in [4], 7.88%; in the assay with Trypanosoma cruzi, 3.79%; in [5], 11%. The Percent Effect in [6] was 11.8%; in the assay listed under Homo sapiens, -1.39%; in assay [7], 5.26%; in assay [8], 12.8%; in assay [9], -3.15%.

`Cn1nc2c(cc1=O)CN(CCc1nc3ccccc3c(=O)[nH]1)CC2`: the Percent Effect in assay [1] was -4.31%; in [2], 5.48%; in [3] it was -206%; in [4], -0.89%; in the assay with Trypanosoma cruzi it was 8.23%; in assay [5], 2.27%. Also, the Percent Effect was 17.9% in assay [6]; 6.4% in the assay filed under Homo sapiens; -1.07% in [7]; 0% in assay [8]; -7.87% in [9].

For the molecule `O=C(C1CC1)N1CCC(c2nc(O)c3c(n2)CCN(C2CCCC2)C3)C1` (stereo not given), the Percent Effect is -5.51% in assay [1]; 13.3% in assay [2]; 6.57% in [3]; -6.26% in assay [4]; -4.33% with Trypanosoma cruzi; 1.17% in [5]. Besides, the Percent Effect in assay [6] is 5.55%; in the assay filed under Homo sapiens it was 11.8%; in assay [7] it was 1.06%; in assay [8], 6.41%; in assay [9], -7.54%.

On to `Cn1cccc1CNC(=O)N(CCO)C1CCCc2ccccc21` (stereo not given), for which the Percent Effect in [1] was -4.61%; in assay [2] it was -5.26%; in [3], -1.52%; in [4], 0.538%; in the assay on Trypanosoma cruzi it was 3.8%; in [5], -14.2%. The Percent Effect in assay [6] was 2.01%; in the assay filed under Homo sapiens it was 1.76%; in assay [7] it was 2.13%; in [8], 0%; in [9] it was -9.55%.

Take `Cc1nc(CN2CCCCC2Cn2cncn2)nc2ccccc12` (stereo not given): the Percent Effect in assay [1] was -2.07%; in [2] it was 26%; in assay [3] it was -3.54%; in assay [4], -19.4%; in the assay on Trypanosoma cruzi, 3.23%; in [5], 1.47%. Also, the Percent Effect was 20.1% in assay [6]; 2.22% in the assay filed under Homo sapiens; 10.5% in assay [7]; 23.5% in assay [8]; -22.8% in assay [9].

`COc1ccc(CN2CCCCC2CNC(=O)OC(C)(C)C)cc1F` (stereo not given): the Percent Effect in [1] was -3.55%; in [2], 0%; in assay [3] it was -2.98%; in assay [4] it was 21.3%; with Trypanosoma cruzi, -1.86%; in assay [5], -1.74%. Further, the Percent Effect in [6] is 0.0858%; in the assay listed under Homo sapiens, -23.7%; in assay [7] it was -2.15%; in assay [8], 1.24%; in assay [9], -2.09%.

For `O=C(CCC1CCCO1)NCc1ccnc(-n2cccn2)c1` (stereo not given), the Percent Effect in assay [1] was -7.06%; in assay [2] it was 13.2%; in assay [3], 2.95%; in assay [4], -9.63%; in the assay on Trypanosoma cruzi it was -7.38%; in assay [5] it was -1.44%. Further, the Percent Effect in assay [6] was 5.33%; in the assay listed under Homo sapiens, 10.6%; in assay [7], 0.493%; in [8], 11.1%; in assay [9], -5.06%.

For the molecule `CCc1nccn1C1CCCN(C(=O)c2cc3nc(C)ccc3o2)C1` (stereo not given), the Percent Effect was -7.55% in assay [1]; 8.11% in assay [2]; -3.48% in assay [3]; 4.87% in assay [4]; -6.7% in the assay on Trypanosoma cruzi; -4.81% in assay [5]. Moreover, the Percent Effect in assay [6] was 4.87%; in the assay filed under Homo sapiens, 32.4%; in [7], 3.45%; in assay [8], 3.7%; in [9], 0.188%.

On to `CCNc1cc2c(nn1)CCN(C(=O)CC1CCCCC1)C2`, for which the Percent Effect in assay [1] was -8.49%; in assay [2], 12.7%; in assay [3], 0.0974%; in [4] it was 9.47%; with Trypanosoma cruzi, 1.42%; in [5], 3.04%. In addition, the Percent Effect in assay [6] was -0.0819%; in the assay listed under Homo sapiens it was -11.3%; in [7] it was 16.3%; in assay [8], 8.86%; in assay [9], -8.44%.
